Screening results (PubChem BioAssay)
MBD2 DNA inh: inhibitors of MBD2 binding to methylated DNA, primary screen, biochemical, TR-FRET, DNA-binding domain, human; Methyl-CpG-binding domain protein 2 (Homo sapiens), Q9UBB5; MBD2 binding to methylated oligonucleotide; inhibition, % at 4.4 µM; actives 0.31% (n = 370,000); in the data active = inhibition above about 13%
UHRF1 MBD2 ctr: UHRF1 methylated DNA binding inhibitors, primary screen, counter-screen for MBD2 inhibitor project, biochemical, TR-FRET, human UHRF1, single concentration; AID 687016, 2013; E3 ubiquitin-protein ligase UHRF1 (Homo sapiens), Q96T88; inhibition, % at 4.4 µM; actives 0.75% (n = 370,000); UHRF1 binding to methylated oligo; in the data active = inhibition above about 21%;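 also: UHRF1 SRA domain binding a hemimethylated CpG hairpin DNA probe; 0% = median of test compound wells and 100% = reference inhibitor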
CASP6 VEID inh: human caspase-6 inhibitors, primary screen, biochemical, VEID-R110 fluorescence, single point, set 2; P55212; purified caspase-6, Z-VEID-R110 cleavage fluorescence; inhibition, % at 12.5 µM; actives 0.53% (n = 350,000); AID 686996, 2013;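 active = mean inhibition across replicates at least about 35%, with every replicate also reaching that limit, limit read from the data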;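 also: 0% = median of neutral control wells and 100% = no fluorescence left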
LEDGF integ inh: blockers of LEDGF/p75-dependent integrase strand transfer – biochemical, TR-FRET, high throughput, primary screen; HIV-1 integrase (with human LEDGF/p75); AID 743269, 2014; actives 0.64% (n = 370,000); inhibition, % at 3.7 µM; TR-FRET IN-LEDGF/p75 DNA integration, Eu/Cy5;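 active = inhibition above the screen-wide mean plus 3 SD, cut at about 13% in these data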;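 also: signal is the Cy5 over europium emission ratio at 671 and 618 nm; 0% = plate median of compound wells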
The depositor's hits bear a star; · = not tested or not shown; ! = not active in a repeat. Hits are enriched below; roughly 1.4% of the tested compounds scored in any of these assays.

SMILES | MBD2 DNA inh | UHRF1 MBD2 ctr | CASP6 VEID inh | LEDGF integ inh
COC(=O)CSc1nn(-c2ccc(F)cc2)c(=S)s1 | 6 | 21* | -3 | -2
Cc1ccc(N(C(=O)C2CCC(=O)N2)C2(C(=O)NC3CCCC3)CCCCC2)cc1 (configuration not stated) | -2 | 78* | · | 0
CC1CCc2c(sc(NC(=O)c3ccco3)c2C(=O)O)C1 (configuration not stated) | -3 | 3 | -3 | -1
CN1CCN(C(=O)/C(=C/c2ccccc2Cl)NC(=O)c2ccccc2)CC1 | 3 | 1 | 1 | 45*
CCCc1ccc(S(=O)(=O)N2CCN(Cc3ccco3)CC2)cc1 | 2 | -2 | 3 | 0
C[C@H]1CN([C@@H](C)CO)C(=O)c2cccc(NS(=O)(=O)c3ccc(Cl)cc3)c2O[C@@H]1CN(C)S(=O)(=O)c1cccs1 | · | · | 0 | ·
COc1cc(-c2oc3cc(O)cc(O)c3c(=O)c2O[C@@H]2O[C@H](COC3O[C@@H](C)[C@H](O)[C@@H](O)[C@H]3O)[C@@H](O)[C@H](O)[C@H]2O)ccc1O (some centres not stated) | -4 | -2 | -8 | 2
C[C@H]1CN([C@@H](C)CO)C(=O)CCCn2cc(nn2)CO[C@@H]1CN(C)C(=O)CCC(F)(F)F | -4 | -1 | 45*! | 3
Cc1onc(NC(=O)NC(=O)c2c(F)cccc2Cl)c1Br | 0 | 4 | 76* | 2
CCc1cc(-c2nnn(CCC3COCCO3)c2CC)cc(CC)c1-c1cn(Cc2ccc3ccccc3c2)nn1 (configuration not stated) | -1 | 65* | -3 | -3
O=C(NCc1ccccc1)C(c1cccc2ccccc12)n1c(=O)c(-c2ccccc2)nc2ccccc21 (configuration not stated) | 7 | 3 | -3 | -1
C[C@H](CO)N1C[C@H](C)[C@H](CN(C)C(=O)NC2CCCCC2)Oc2ccc(NC(=O)CCN3CCOCC3)cc2CC1=O | · | · | 2 | ·
CSC1=NSC2=NC(=O)/C(=C/c3coc4ccc(O)cc4c3=O)C(=N)N12 | -6 | 2 | 40* | 11
COc1ccc(/C=C/C(=O)NCCCNC(=O)/C=C/c2ccc(OC)c(OC)c2)cc1OC | -5 | -5 | 7 | 4
C[C@H]1CN([C@@H](C)CO)S(=O)(=O)c2ccc(Br)cc2O[C@@H]1CN(C)C | · | · | 3 | ·
CCOC(=O)C1CCN(Cc2nc3ccc([N+](=O)[O-])cc3c(=O)n2-c2ccc(OC)cc2OC)CC1 | -3 | -2 | 4 | 3
C[C@@H]1CN([C@H](C)CO)C(=O)CCCn2cc(nn2)CO[C@@H]1CN(C)CC1CCCC1 | · | · | 3 | ·
CCc1ccc(NS(=O)(=O)c2cc(OC)ccc2OC)cc1 | 2 | -1 | 58* | 3
CCCn1c(CNC(=O)c2ccccc2)nc2ccccc21 | -4 | -3 | · | -2
COc1ccc(CNC(=O)N[C@@H](CC(C)C)C(=O)O)cc1OC | 11 | 26* | 2 | -3
CCc1ccc2[nH]c3nc(N/N=C/c4cccc(O)c4)nnc3c2c1 | -7 | 43* | 1 | 2
COc1ccccc1CNc1nc(Nc2ccccc2-n2cccn2)c2sccc2n1 | 2 | -3 | 43* | 5
CC1(C)N([O-])c2cc([N+](=O)[O-])ccc2[N+]1=O | -10 | 7 | 38* | 21*
O=C(O)c1ccc(NC(=O)C2CCN(S(=O)(=O)c3ccc4c(c3)OCCO4)CC2)cc1 | 4 | -3 | 4 | -1
O=C(NCc1ccc2c(c1)OCO2)c1ccc(CS(=O)(=O)c2cccc(C(F)(F)F)c2)o1 | 4 | 0 | · | 1
SMILES | MBD2 DNA inh | UHRF1 MBD2 ctr | CASP6 VEID inh | LEDGF integ inh
Cc1ccn2c(Cc3ccccc3)c(-c3ccc(F)cc3)nc2c1 | 8 | 21* | 2 | -3
CC(C)(O)c1cn([C@@H]2C[C@@H]3O[C@@H](CO)CC[C@@H]3O[C@@H]2CCc2ccc(-c3ccncc3)cc2)nn1 | · | · | 52* | ·
CCCCOc1[nH]c2nc(-c3ccco3)n(Cc3ccco3)c(=N)c2c1C#N | 0 | 6 | · | 19*
CC(C)CNC(=O)c1cccc2c(-c3ccc(F)c(F)c3)coc12 | 0 | 0 | 55* | -4
CC(C)C[C@@H](CN1CCC[C@@H]1CN1C(=O)C(=O)NC[C@@H]1Cc1ccccc1)N1C[C@H](Cc2ccccc2)N(CC2CCCCCC2)C(=O)C1=O | -6 | 4 | 5 | 3
CN(C)C(=O)c1ccc(-c2ccccc2[C@H]2[C@H](C#N)N(C(=O)C3CCC3)[C@H]2CO)cc1 | · | · | 0 | ·
CC(C)[C@H]1C=C(C(=O)NCc2ccccc2)O[C@@H](OCc2ccc(CO)cc2)C1 | · | · | 1 | ·
O=C1C2C3C=CC(C2C(=O)N1c1nccs1)C1C(=O)N(c2nccs2)C(=O)C31 (configuration not stated) | 2 | -2 | 9 | -7
COc1ccc(NC(=O)Nc2ccccc2F)c([N+](=O)[O-])c1 | -8 | -4 | 39* | -1
Cc1cccc(C)c1OCC(=O)N=Nc1c(O)[nH]c2ccc(Br)cc12 | -5 | 2 | · | 2
Cn1cccc1CC(=O)N/N=C/c1ccco1 | -2 | -1 | 16 | 5
O=C(C[C@H]1C[C@@H]2c3cc(NC(=O)C4CCC4)ccc3O[C@@H]2[C@@H](CO)O1)NCc1cc(F)ccc1F | · | · | 3 | ·
COC(=O)c1sccc1NC(=O)Nc1ccccc1F | 3 | 23* | -1 | -1
NNS(=O)(=O)c1ccc2c(c1)Cc1cc(S(=O)(=O)NN)ccc1-2 | 4 | 5 | 48* | 6
O=C(COC(=O)C1CCN(S(=O)(=O)c2ccccc2)CC1)NC(=O)c1ccc(OC(F)F)cc1 | 3 | 26* | -1 | 8
C/C=C/c1cnc2c(c1)C(=O)N([C@@H](C)CO)C[C@H](C)[C@H](CN(C)C(=O)NCCC)O2 | · | · | 3 | ·
CCOc1ccc(C(=O)Nc2ccc3c(c2)OCO3)cc1OCC | 10 | 25* | · | 4
C#Cc1ccc([C@H]2C=C(C(=O)NC3CC3)O[C@@H](OCc3ccc(CO)cc3)C2)cc1 | · | · | 5 | ·
COc1cc(NC(=O)c2cc(C)on2)cc(C(=O)Nc2cccc(C(F)(F)F)c2)c1 | -3 | 93*! | -2 | 2
CCC(CC)C(=O)Nc1cccc(C(=O)Nc2nnc(C)s2)c1 | -4 | 23* | 3 | -3
C[C@H](CO)N1C[C@H](C)[C@H](CN(C)Cc2ccncc2)Oc2c(NS(C)(=O)=O)cccc2C1=O | · | · | -1 | ·
COc1ccc(N2CC(C(=O)N/N=C/c3ccc(C)cc3)CC2=O)cc1 (configuration not stated) | 9 | 24* | 1 | 1
O=C1C=C(C2CCCCC2)C(=O)c2ccccc21 | 0 | 7 | 50* | 3
CC(C)C(=O)NC(=S)Nc1sc2c(c1C(N)=O)CCCC2 | 6 | 50* | 4 | 1
CC(NS(=O)(=O)c1cn(C)c(=O)n(C)c1=O)c1ccccc1 (configuration not stated) | 9 | 24* | 1 | 1
C=C1[C@H](C)CN[C@H]1CCO | -7 | 2 | 43* | 7
O=C(CN1C(=O)/C(=C/c2ccco2)SC1=S)Nc1ccc(O)c(C(=O)O)c1 | 7 | 58* | 0 | 47*
